# Reference: ChEMBL document CHEMBL4513216, “Probing the Open Global Health Chemical Diversity Library for Multistage-Active Starting Points for Next-Generation Antimalarials” (ACS Infect Dis, 2020)
# The campaign covered roughly 69,000 compounds. About 8,600 (12%) showed an effect of 50% or more. This is one part of a sample in which strong results are shown more often than they occur.
# Test system: Plasmodium berghei
# Experiment: Screen against P. berghei liver stage (PbLuc), transformed with Luciferase, at 10uM
# Type: functional, HepG2
# Settings: tested at 10 uM
row,Structure (SMILES),INHIBITION [%]
1,COc1ccccc1CN1C[C@@H]2CN(C(C)=O)CCO[C@@H]2C1,0.453
2,CC(NCc1ccc(OCC(N)=O)cc1)c1ccc(Cl)cc1Cl (stereo not drawn),32.2
3,O=C(Nc1ccc(F)c(F)c1)N1CCC2(CCC(=O)N(C3CC3)C2)CC1,36
4,Fc1cnc(N2CCCC3(CCN(Cc4nccs4)C3)C2)nc1 (stereo not drawn),55.5
5,CC(=O)c1cccc(OCCCC(=O)N(C)Cc2ccccn2)c1,3.47
6,Cc1cc(CNC2(c3ccc(Cl)cc3)CC2)no1,16.8
7,CC(C)c1cc(C(=O)NCCCN(C)C)nc(N2CCCC2)n1,52.4
8,Cc1[nH]/c(=N\C(=O)c2csc(NC3CCCC3)n2)sc1C,83.8
9,Fc1cccc2[nH]c(CN3CCn4c(nnc4C4CC4)C3)nc12,-33.5
10,CN(C)[C@@H]1CCN(c2ncc(F)cn2)[C@H]1Cc1cccnc1,9.72
11,CC(=O)NCC(=O)NCC1Cn2nnc(-c3cccc(F)c3)c2CO1 (stereo not drawn),27.6
12,Cc1ccc(CN(CCN(C)C)C(=O)Nc2cnn(C)c2)s1,46.4
13,CC(=O)N1CCC12CCN(Cc1ccco1)CC2,9.97
14,O=C(c1ccc[nH]1)N1CCCn2c(CN3CCCCC3)nnc2C1,42.1
15,Cc1oc(-c2ccsc2)nc1CNCCn1cccn1,53.4
16,CCN(CC)C(=O)Nc1ccc(C(=O)N(C)C)c(C)c1,19.7
17,Cc1ccc(N2CCCC3(COCCN(c4nccs4)C3)C2)nn1 (stereo not drawn),-8.19
18,CN(C)Cc1ccccc1Cn1cncc1-c1cnn(C)c1,12.8
19,Cc1cc(CN(CCO)c2ccccc2)on1,45.5
20,O=C(NCc1ccccn1)[C@@H]1CC[C@@H]2[C@@H](CCN2c2ncc(F)cn2)O1,40.4
21,CN(c1ccc(CNC(=O)c2ccc(O)nc2)cc1)C1CCCCC1,67.8
22,CC(Cn1cccn1)NCc1csc(COc2ccc(F)cc2)n1 (stereo not drawn),33.7
23,O=C(CCC1CCCO1)NCCc1ccccn1 (stereo not drawn),18.3
24,CC(C)C(=O)NCc1ccc(N(C)C)cc1,-51.5
25,CN(CC1CC1)S(=O)(=O)c1ccc(C(F)(F)F)cc1C#N,47.2

row,Structure (SMILES),INHIBITION [%]
1,c1ccc(-n2ccnc2)c(CNCC2CNc3ccnn3C2)c1 (stereo not drawn),55.1
2,CS(=O)(=O)N1CCCC1Cn1cccn1 (stereo not drawn),20.8
3,COCCN1C[C@H]2[C@@H](C1)N(C(=O)c1cccc(OC)c1)CC[C@H]2OC,9.63
4,Cc1nc(CNC(=O)CCCc2cccs2)no1,35.9
5,Cc1cccc(C(C)NCC2CCS(=O)(=O)CC2)c1 (stereo not drawn),64.4
6,CNc1cnc(CC2COCCN(Cc3ccccc3)C2)cn1 (stereo not drawn),9.05
7,Cc1cnc(C)c(N2CCCC(CO)(Cc3cccc(Cl)c3)C2)n1 (stereo not drawn),34.6
8,CSCc1cccc(S(=O)(=O)Nc2cc(C)on2)c1,8.7
9,CCOCc1ccc(CNc2cncc(-n3cccn3)n2)cc1,80.6
10,CN(CCCC1CCCO1)S(=O)(=O)NCc1ccccc1 (stereo not drawn),16.1
11,CC(=O)N1CC[C@@]2(O)CCCC[C@H]2[C@@H]1c1ccccc1,45
12,COC(=O)c1ccc(N2CCN(CCS(C)(=O)=O)C(C)C2)cc1 (stereo not drawn),0.411
13,Cc1cccc(CN2C(=O)CO[C@@H]3CN(CCO)C[C@H]32)c1,-9.76
14,Cc1ccsc1CN(C)CCc1scnc1C,46.9
15,Cc1nc2c(c(C)c1CC(=O)Nc1ccccc1F)c(=O)[nH]n2C,60.9
16,Cc1nsc(N2CCN(Cc3cccc(F)c3)CC2)n1,57.6
17,Cn1c(=O)[nH]c(=O)n2c(CC(=O)NCc3ccccc3)cnc12,19.3
18,COc1ccc(Cl)cc1CCNC(=O)NCc1ncnn1C,-23.5
19,Cc1nc(N2CCN(C)CC2)ncc1C(=O)N1C[C@@H](C)[C@@](C)(O)C1,34.9
20,COCC(=O)N1CC[C@@H](O)[C@@H]1Cc1ccccc1,37.5
21,CCc1noc(C(C)N2CCC(N3CCCCC3)CC2)n1 (stereo not drawn),44.1
22,CC(C)NC(=O)c1ccc2nnc(C3CCN(S(C)(=O)=O)C3)n2c1 (stereo not drawn),10.6
23,CC1CCCCN1CCNC(=O)NCc1ccc(C#N)cc1F (stereo not drawn),50.7
24,NCC1(c2cccc(Br)c2)CCOCC1,-51.5
25,Cc1nc(C2CCCN2Cc2cc(Cl)c3c(c2)OCO3)no1 (stereo not drawn),44.3

row,Structure (SMILES),INHIBITION [%]
1,O=C(CCc1ccccc1)N1CCCC(c2n[nH]c3nccnc23)C1 (stereo not drawn),32.8
2,Cc1cnc(C(=O)N2Cc3ccccc3OC3(CCOCC3)C2)cn1,-6.92
3,CN(Cc1cnc(N)nc1)C(=O)C1CCN(C(=O)C2CCCC2)CC1,44.3
4,NC(=O)C1CCCN(Cc2c(-c3ccco3)[nH]c3ncccc23)C1 (stereo not drawn),61.4
5,COc1cc(CNCC(O)c2cccc(F)c2)cc2c1OCO2 (stereo not drawn),44.1
6,CC(C)CNC(=O)[C@H]1CCS(=O)(=O)[C@@H]2CN(Cc3cccnc3)C[C@H]12,12.5
7,CCO[C@@H]1CN(S(=O)(=O)c2cn(C)cn2)[C@@H]2CCCO[C@@H]21,2.79
8,Cc1cc(C2CCC2)nc(N2CCC3(CCNC(=O)CC3)CC2)n1,-32.5
9,COC(=O)c1ccc(OC)c(Cn2cc(N)cn2)c1,18.9
10,CN(Cc1ccc(C#N)cc1)c1ncc(C(N)=O)cc1Cl,65.4
11,c1ccc(N2CCCC2)c(NCc2ccncc2)c1,75.7
12,COCc1ncn2c1CN(C(=O)c1ccc3ccccc3n1)CC2,-6.3
13,Cn1ccnc1C1CCCN(C(=O)c2cc(F)cc(F)c2)C1 (stereo not drawn),48.2
14,COc1ccc(-c2nnsc2C(=O)N2CCSCC2)cc1,26.4
15,COc1cc(C)nc(N2CCN(C(C)c3nc(C)no3)CC2)n1 (stereo not drawn),-72.5
16,C1CCCN(C2CCCN(Cc3noc(C4CC4)n3)C2)CC1 (stereo not drawn),-79.7
17,COc1ccc(OCCN2CCCN(Cc3noc(C)n3)CC2)cc1,4.52
18,O=C(Cc1n[nH]c2ccccc12)N1CCC(Nc2cccnn2)CC1,49.3
19,CC(C)CCn1ccc(NC(=O)N2CCCC2C(C)(C)O)n1 (stereo not drawn),29.9
20,O=C(c1ccccc1)N1CCCn2c(CN3CCCCC3)nnc2C1,50.9
21,Cc1cc(CS(=O)(=O)C(C)C(=O)N(C)c2ccccc2)on1 (stereo not drawn),59.4
22,Cc1ccc(CN2CC[C@@H]3[C@@H](CO[C@H]3CN3CCN(C)CC3)C2)cc1,23.3
23,CN(C)C(=O)CN1CCOCC2(CCN(c3ncc(F)cn3)CC2)C1,-3.26
